Compound in this assay: C#CCNC(=O)CCSSCCC(=O)NCCc1ccc(C=O)c(C=O)c1
Nature of the assay: lysine labeling ratio R10:1 (500 µM / 50 µM probe), SILAC-ABPP in living cells; higher = lower intrinsic lysine reactivity toward the probe, active = 2 or less. Particulars: HeLa; probe concentrations 500 vs 50 µM. In short, it runs like this: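 For each lysine, R is the median over forward and reverse replicates of the filtered median MS1 peptide ratio of high probe to low probe. The probe, an alkyne-tagged, disulfide-linked lysine probe, was given at 500 µM or 50 µM to living SILAC light and heavy HeLa cells in PBS at room temperature, with label swaps. Values are capped at 20.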
UniProt Q99985, sequence (Q99985 whole entry): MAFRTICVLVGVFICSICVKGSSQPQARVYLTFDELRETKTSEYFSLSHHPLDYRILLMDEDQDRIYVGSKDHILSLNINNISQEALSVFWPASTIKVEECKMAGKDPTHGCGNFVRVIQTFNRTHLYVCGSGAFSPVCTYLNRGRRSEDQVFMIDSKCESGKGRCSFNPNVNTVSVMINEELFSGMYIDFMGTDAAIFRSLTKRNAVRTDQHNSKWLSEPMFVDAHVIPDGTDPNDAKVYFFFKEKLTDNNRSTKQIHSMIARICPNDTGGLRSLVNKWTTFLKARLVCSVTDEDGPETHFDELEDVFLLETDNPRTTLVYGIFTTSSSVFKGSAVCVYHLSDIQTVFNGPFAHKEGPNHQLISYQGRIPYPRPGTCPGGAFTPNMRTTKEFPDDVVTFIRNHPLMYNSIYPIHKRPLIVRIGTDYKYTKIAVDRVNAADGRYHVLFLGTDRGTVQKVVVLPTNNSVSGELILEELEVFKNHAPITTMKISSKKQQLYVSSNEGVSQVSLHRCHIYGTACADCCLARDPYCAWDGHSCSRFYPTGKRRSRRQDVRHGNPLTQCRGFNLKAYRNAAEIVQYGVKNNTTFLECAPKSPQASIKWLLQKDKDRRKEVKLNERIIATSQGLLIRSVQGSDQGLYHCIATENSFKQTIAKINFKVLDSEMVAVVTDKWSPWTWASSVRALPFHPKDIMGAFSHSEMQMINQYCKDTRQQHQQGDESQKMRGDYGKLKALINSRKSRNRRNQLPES
UniProt P07996, sequence (P07996 whole entry, looked up): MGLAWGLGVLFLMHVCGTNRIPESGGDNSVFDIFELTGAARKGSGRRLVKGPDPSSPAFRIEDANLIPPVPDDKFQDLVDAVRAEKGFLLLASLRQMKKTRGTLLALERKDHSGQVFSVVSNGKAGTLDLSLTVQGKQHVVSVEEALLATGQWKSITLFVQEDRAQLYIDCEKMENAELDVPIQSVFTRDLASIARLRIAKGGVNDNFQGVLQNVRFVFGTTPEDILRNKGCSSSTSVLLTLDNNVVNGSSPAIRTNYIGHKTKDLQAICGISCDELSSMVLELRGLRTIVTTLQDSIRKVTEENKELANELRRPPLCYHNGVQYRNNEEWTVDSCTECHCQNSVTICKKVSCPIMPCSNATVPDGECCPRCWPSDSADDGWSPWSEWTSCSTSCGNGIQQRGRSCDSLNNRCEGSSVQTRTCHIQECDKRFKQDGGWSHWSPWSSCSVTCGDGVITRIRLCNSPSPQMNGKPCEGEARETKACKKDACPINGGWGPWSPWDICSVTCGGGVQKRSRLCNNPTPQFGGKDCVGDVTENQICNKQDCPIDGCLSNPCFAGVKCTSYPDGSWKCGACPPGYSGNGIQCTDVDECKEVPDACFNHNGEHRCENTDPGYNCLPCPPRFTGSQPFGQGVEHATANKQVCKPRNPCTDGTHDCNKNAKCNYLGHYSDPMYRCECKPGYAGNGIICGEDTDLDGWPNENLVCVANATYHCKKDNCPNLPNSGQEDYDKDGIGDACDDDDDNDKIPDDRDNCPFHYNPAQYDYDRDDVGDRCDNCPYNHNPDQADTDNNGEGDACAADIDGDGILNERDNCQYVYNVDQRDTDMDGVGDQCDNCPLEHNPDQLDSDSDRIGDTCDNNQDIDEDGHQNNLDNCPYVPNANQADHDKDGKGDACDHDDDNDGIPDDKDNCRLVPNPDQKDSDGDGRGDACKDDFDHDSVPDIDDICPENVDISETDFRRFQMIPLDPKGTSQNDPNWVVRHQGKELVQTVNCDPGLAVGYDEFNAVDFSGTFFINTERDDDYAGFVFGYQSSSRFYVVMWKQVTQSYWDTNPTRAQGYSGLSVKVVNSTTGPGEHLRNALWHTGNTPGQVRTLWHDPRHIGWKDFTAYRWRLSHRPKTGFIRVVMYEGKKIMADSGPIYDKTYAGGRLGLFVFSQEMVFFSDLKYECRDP
UniProt P23528, sequence (P23528 whole entry): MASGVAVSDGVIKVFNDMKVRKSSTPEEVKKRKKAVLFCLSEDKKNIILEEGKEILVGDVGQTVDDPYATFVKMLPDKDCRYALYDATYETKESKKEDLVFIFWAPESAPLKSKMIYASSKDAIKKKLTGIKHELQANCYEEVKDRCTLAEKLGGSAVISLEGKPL
UniProt O15031, sequence (O15031 whole entry): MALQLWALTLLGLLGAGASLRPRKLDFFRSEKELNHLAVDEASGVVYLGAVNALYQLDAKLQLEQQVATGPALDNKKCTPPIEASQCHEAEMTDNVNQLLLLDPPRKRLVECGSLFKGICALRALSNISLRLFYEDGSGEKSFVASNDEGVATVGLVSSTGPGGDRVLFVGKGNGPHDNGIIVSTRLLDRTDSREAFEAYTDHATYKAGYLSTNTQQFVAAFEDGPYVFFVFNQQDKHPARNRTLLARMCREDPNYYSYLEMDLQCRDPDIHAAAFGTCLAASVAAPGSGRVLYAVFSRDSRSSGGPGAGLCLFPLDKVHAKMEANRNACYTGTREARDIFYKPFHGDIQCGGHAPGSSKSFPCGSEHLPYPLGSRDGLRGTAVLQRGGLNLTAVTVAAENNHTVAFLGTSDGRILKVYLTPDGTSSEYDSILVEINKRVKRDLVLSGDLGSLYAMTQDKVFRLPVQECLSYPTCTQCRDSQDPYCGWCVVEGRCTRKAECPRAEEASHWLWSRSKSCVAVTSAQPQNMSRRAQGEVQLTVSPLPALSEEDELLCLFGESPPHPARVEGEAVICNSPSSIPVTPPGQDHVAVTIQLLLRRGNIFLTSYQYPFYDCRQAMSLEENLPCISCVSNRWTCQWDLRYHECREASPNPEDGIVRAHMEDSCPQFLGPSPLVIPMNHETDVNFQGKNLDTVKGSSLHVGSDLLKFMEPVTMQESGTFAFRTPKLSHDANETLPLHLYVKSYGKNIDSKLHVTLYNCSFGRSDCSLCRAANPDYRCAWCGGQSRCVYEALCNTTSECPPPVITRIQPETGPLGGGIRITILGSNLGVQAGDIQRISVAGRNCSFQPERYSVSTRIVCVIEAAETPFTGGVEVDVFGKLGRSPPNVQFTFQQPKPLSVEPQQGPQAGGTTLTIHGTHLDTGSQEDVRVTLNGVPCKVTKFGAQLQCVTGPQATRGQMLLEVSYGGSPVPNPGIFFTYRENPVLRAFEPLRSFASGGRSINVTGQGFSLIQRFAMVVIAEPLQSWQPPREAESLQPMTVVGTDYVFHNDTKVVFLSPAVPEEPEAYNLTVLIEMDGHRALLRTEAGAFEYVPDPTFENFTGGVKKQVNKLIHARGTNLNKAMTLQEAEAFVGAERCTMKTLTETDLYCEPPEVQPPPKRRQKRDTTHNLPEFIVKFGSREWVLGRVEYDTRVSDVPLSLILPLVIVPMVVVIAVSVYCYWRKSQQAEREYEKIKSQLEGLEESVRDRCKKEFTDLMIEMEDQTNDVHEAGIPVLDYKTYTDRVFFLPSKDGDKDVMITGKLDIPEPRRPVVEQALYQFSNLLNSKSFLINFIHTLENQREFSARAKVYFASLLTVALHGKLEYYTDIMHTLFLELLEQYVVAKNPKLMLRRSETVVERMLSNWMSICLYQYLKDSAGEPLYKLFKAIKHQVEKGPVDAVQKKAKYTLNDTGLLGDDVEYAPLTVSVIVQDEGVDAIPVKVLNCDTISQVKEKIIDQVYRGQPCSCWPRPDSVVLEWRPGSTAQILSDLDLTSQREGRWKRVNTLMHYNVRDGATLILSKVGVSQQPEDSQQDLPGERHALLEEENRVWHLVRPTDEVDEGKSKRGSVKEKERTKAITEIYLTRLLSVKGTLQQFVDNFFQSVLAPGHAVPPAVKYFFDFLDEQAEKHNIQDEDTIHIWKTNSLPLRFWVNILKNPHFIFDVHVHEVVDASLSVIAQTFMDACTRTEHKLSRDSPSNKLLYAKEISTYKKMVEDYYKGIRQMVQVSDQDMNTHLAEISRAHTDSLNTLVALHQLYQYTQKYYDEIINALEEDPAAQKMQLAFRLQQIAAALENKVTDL
UniProt Q96PD2, sequence (Q96PD2 whole entry): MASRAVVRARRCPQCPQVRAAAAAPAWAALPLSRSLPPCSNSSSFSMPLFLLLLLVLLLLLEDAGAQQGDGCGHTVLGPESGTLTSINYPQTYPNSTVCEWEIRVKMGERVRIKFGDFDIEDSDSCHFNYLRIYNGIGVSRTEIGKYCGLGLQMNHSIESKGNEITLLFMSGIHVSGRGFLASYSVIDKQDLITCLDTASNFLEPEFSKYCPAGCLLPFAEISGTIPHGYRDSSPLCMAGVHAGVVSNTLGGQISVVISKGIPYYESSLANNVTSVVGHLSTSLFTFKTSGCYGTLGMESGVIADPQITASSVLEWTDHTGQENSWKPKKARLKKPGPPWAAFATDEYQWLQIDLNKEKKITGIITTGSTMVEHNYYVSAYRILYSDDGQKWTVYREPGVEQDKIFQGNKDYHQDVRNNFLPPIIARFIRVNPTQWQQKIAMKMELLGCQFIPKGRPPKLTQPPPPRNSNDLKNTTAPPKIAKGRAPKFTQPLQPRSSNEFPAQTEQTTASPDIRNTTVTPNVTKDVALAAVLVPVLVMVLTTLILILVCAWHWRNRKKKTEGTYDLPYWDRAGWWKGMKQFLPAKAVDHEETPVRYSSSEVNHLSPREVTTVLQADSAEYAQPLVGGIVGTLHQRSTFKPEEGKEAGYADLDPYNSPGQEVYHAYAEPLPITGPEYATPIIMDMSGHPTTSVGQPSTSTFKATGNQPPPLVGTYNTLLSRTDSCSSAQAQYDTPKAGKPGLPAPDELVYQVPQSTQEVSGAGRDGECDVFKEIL
UniProt Q9HB71, sequence (Q9HB71 whole entry): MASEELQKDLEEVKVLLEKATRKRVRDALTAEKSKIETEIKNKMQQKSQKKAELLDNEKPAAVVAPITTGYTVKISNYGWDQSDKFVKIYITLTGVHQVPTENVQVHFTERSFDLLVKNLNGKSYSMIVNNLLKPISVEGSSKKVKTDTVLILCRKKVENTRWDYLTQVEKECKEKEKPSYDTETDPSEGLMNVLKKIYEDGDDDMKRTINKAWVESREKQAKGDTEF
As for “FN1 (lysine site: K1623) (UniProt P02751)”, the “lysine labeling ratio R10:1” value was 1.34 (active).

Turning to “KIRREL (lysine site: K410) (UniProt Q96J84)”, the “lysine labeling ratio R10:1” value was 2.51 (inactive).

As to “PLS3 (lysine site: K315) (UniProt P13797)”, the “lysine labeling ratio R10:1” value is 1.71 (active).

In the case of “ANKH (lysine site: K127) (UniProt Q9HCJ1)”, the “lysine labeling ratio R10:1” value was 0.684 (active).

With “SPTBN1 (lysine site: K497) (UniProt Q01082)”, the “lysine labeling ratio R10:1” value was 2.59 (inactive).

For the target “CDH13 (lysine site: K178) (UniProt P55290)”, the “lysine labeling ratio R10:1” value was 7.63 (inactive).

For “THBS1 (lysine site: K430) (UniProt P07996)”, the “lysine labeling ratio R10:1” value was 3.67 (inactive).

For “HNRNPM (lysine site: K239) (UniProt P52272)”, the “lysine labeling ratio R10:1” value is 1.67 (active).

For “CFL1 (lysine site: K164) (UniProt P23528)”, the “lysine labeling ratio R10:1” value was 4.91 (inactive).

As to “IGSF3 (lysine site: K373) (UniProt O75054)”, the “lysine labeling ratio R10:1” value is 3.12 (inactive).

Regarding “EGFR (lysine site: K489) (UniProt P00533)”, the “lysine labeling ratio R10:1” value is 1.31 (active).

Take “ATAD3B (lysine site: K117) (UniProt Q5T9A4)”: the “lysine labeling ratio R10:1” value is 1.26 (active).

Consider “ITGB1 (lysine site: K551) (UniProt P05556)”, for which the “lysine labeling ratio R10:1” value is 5.51 (inactive).

As to “TNFRSF10A (lysine site: K191) (UniProt O00220)”, the “lysine labeling ratio R10:1” value was 6.6 (inactive).

Regarding “ITGA5 (lysine site: K965) (UniProt P08648)”, the “lysine labeling ratio R10:1” value was 0.705 (active).

On to “EHD1 (lysine site: K220) (UniProt Q9H4M9)”, for which the “lysine labeling ratio R10:1” value is 4.05 (inactive).

As to “ATRN (lysine site: K1133) (UniProt O75882)”, the “lysine labeling ratio R10:1” value is 1.81 (active).

As to UniProt P62263 (lysine site: K125), the “lysine labeling ratio R10:1” value was 5.61 (inactive).

For the target “SPTAN1 (lysine site: K2404) (UniProt Q13813)”, the “lysine labeling ratio R10:1” value is 1.94 (active).

For the target “MYH9 (lysine site: K299) (UniProt P35579)”, the “lysine labeling ratio R10:1” value is 2.23 (inactive).

As for “MSN (lysine site: K151) (UniProt P26038)”, the “lysine labeling ratio R10:1” value is 2.26 (inactive).

As to “PLXNB2 (lysine site: K322) (UniProt O15031)”, the “lysine labeling ratio R10:1” value is 0.663 (active).

For the target “LAMB1 (lysine site: K158) (UniProt P07942)”, the “lysine labeling ratio R10:1” value was 1.78 (active).

As for “LNPEP (lysine site: K726) (UniProt Q9UIQ6)”, the “lysine labeling ratio R10:1” value was 0.91 (active).

With “DCBLD2 (lysine site: K391) (UniProt Q96PD2)”, the “lysine labeling ratio R10:1” value was 3.28 (inactive).

Regarding UniProt Q32P28 (lysine site: K437), the “lysine labeling ratio R10:1” value is 1.13 (active).

Turning to “CLTC (lysine site: K1501) (UniProt Q00610)”, the “lysine labeling ratio R10:1” value is 2.77 (inactive).

Turning to “CPM (lysine site: K338) (UniProt P14384)”, the “lysine labeling ratio R10:1” value is 4.51 (inactive).

“LMO7 (lysine site: K794) (UniProt Q8WWI1)”: the “lysine labeling ratio R10:1” value is 2.02 (inactive).

As for “LMAN1 (lysine site: K346) (UniProt P49257)”, the “lysine labeling ratio R10:1” value was 9.39 (inactive).

Regarding “TFRC (lysine site: K128) (UniProt P02786)”, the “lysine labeling ratio R10:1” value was 6.74 (inactive).

Regarding “VIM (lysine site: K120) (UniProt P08670)”, the “lysine labeling ratio R10:1” value is 10 (inactive).

For “SEMA3C (lysine site: K495) (UniProt Q99985)”, the “lysine labeling ratio R10:1” value is 2.53 (inactive).

On to “CD151 (lysine site: K186) (UniProt P48509)”, for which the “lysine labeling ratio R10:1” value is 6.68 (inactive).

In the case of “CTTN (lysine site: K272) (UniProt Q14247)”, the “lysine labeling ratio R10:1” value was 1.57 (active).

With “PDIA3 (lysine site: K362) (UniProt P30101)”, the “lysine labeling ratio R10:1” value is 2.15 (inactive).

As to “SEMA3C (lysine site: K431) (UniProt Q99985)”, the “lysine labeling ratio R10:1” value is 2.67 (inactive).

“CACYBP (lysine site: K223) (UniProt Q9HB71)”: the “lysine labeling ratio R10:1” value is 1.74 (active).

For the target “AGRN (lysine site: K1198) (UniProt O00468)”, the “lysine labeling ratio R10:1” value is 3.68 (inactive).

“CACNA2D1 (lysine site: K577) (UniProt P54289)”: the “lysine labeling ratio R10:1” value is 4.82 (inactive).
